Assay results from PubChem BioAssay.
The source made the active and inactive calls.

How the values were obtained:
[1] = small molecules captured by biotinylated probe aFSTL3 – biochemical, small-molecule microarray, fluorescence 635/667, stem cell growth factor project, primary screen (AID 1064); settings: higher = more signal;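 also: measures binding of the biotinylated anti-FSTL3 antibody to printed compounds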
[2] = binders from COS7 lysate, DM2A8 probe, primary screen, torsin A project, cell lysate, small-molecule microarray, fluorescence 635/667 (AID 1065); settings: higher = more signal, COS7 lysate expressing mutant human TOR1A
[3] = small molecules captured by biotinylated probe aFGF2 – biochemical, small-molecule microarray, fluorescence 635/667, stem cell growth factor project, primary screen (AID 1067); settings: higher = more signal;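 also: measures binding of biotinylated aFGF2 protein to printed compounds on slides; z-score merges feature fluorescence and signal-to-noise across triplicate slides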
[4] = small molecules captured by biotinylated probe aFGF10 – biochemical, small-molecule microarray, fluorescence 635/667, stem cell growth factor project, primary screen (AID 1071); settings: higher = more signal;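 also: score merges 667 nm spot intensity and signal to noise from triplicate slides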
[5] = biological target: Neurogenic locus notch homolog protein 2 (Homo sapiens) (UniProt Q04721); experiment: small molecules binding Notch2 protein – biochemical, small-molecule microarray, 635 nm fluorescence, stem cell growth factors, primary screen (AID 1073); settings: higher = more signal
[6] = biological target: Pro-neuregulin-1, membrane-bound isoform (Homo sapiens) (UniProt Q02297); experiment: small molecules binding neuregulin-1 protein – biochemical, small-molecule microarray, fluorescence 635/667, psychiatric disease protein project, primary screen (AID 1075); settings: NRG1 binding, 635 nm fluorescence, higher = more signal;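 also: score combines 667 nm spot fluorescence with signal to noise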
[7] = test system: Neuregulin-1 EGF-like domain; experiment: small molecules binding NRG1 EGF domain – biochemical, small-molecule microarray, 635 nm fluorescence, primary screen (AID 1081); settings: higher = more signal;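 also: binding of the protein to compounds printed on small-molecule microarray slides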
[8] = FRG1 expression reporter modulators in myotubes – cell-based, C2C12 myotubes, firefly/Renilla luciferase, luminescence, FRG1 inhibition for FSHD, primary screen (AID 1084); settings: FRG1 promoter luciferase, higher = more signal, called active from +8 up or from −8 down
[9] = small molecules captured by biotinylated probe aFST – biochemical, small-molecule microarray, fluorescence 635/667, stem cell growth factor project, primary screen (AID 1086); settings: higher = more signal;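 also: score merges 667 nm fluorescence with signal-to-noise of each printed compound spot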
[10] = binders of probe aHhip on microarray, primary screen, stem cell growth factor project, biochemical, small-molecule microarray, fluorescence 635/667 (AID 1087); settings: higher = more signal;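 also: score merges spot fluorescence at 667nm with spot signal to noise ratio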
[11] = test system: PRMT1 (protein arginine N-methyltransferase 1); experiment: small molecules binding arginine methyltransferase PRMT1 – biochemical, small-molecule microarray, 635 nm fluorescence, primary screen (AID 1088); settings: higher = more signal;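 also: binding of Prmt1 protein to compounds spotted on small-molecule microarray slides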
[12] = growth effects on S. cerevisiae YJM789 – YJM789 clinical isolate, OD600, 24 h, basal, primary screen (AID 1089); settings: higher = more signal, called active from +8 up or from −8 down;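 also: growth of clinical yeast isolate S. cerevisiae YJM 789 seeded 1000 cells per well; test concentration not given here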
[13] = S. pombe growth modifiers, basal conditions – strain 972, OD600, 24 h, no modulator, primary screen (AID 1090);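 also: basal condition with compound alone and no growth modifier present; test concentration not given here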; settings: S. pombe 972 growth, higher = more signal, called active from +8 up or from −8 down
[14] = budding yeast growth modifiers under rapamycin – strain BY4716, OD600, 96 h, primary screen (AID 1091); also: test concentration not given here; settings: S. cerevisiae BY4716 + rapamycin, higher = more signal, called active from +8 up or from −8 down
[15] = biological target: Torsin-1A-interacting protein 2 (Homo sapiens) (UniProt Q8NFQ8); experiment: small molecules binding lysate-expressed LULL1 – cell lysate, human LULL1 lysate, 635/667 nm fluorescence, primary screen (AID 1092); settings: small-molecule microarray, hLULL1 lysate binding, 635 nm fluorescence; higher = more signal;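 also: probe is lysate of COS7 cells overexpressing human LULL1; score merges per-feature 667 nm fluorescence with signal-to-noise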
[16] = optical density change of DRC41 E. coli – strain DRC41, OD650, 24 h, E. coli filamentation project, primary screen (AID 1093);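 also: MC1000 strain lacking acrAB efflux and sulA so SOS filamentation is blocked; test concentration not given here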; settings: E. coli DRC41 growth, higher = more signal, called active from +8 up or from −8 down
[17] = probe aLefty2 binding to arrayed compounds – biochemical, biotinylated probe, 635/667 nm fluorescence, primary screen (AID 1094); settings: small-molecule microarray, higher = more signal;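 also: score merges spot fluorescence near 667 nm with spot signal-to-noise ratio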
[18] = test system: Noggin (protein binding on small-molecule microarray); experiment: small molecules binding Noggin protein – biochemical, 635/667 nm fluorescence, primary screen (AID 1095); settings: 635 nm fluorescence, higher = more signal;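 also: score merges 667 nm feature fluorescence with signal to noise over triplicate slides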
[19] = biological target: Neurogenic locus notch homolog protein 3 (Homo sapiens) (UniProt Q9UM47); experiment: small molecules binding NOTCH3 protein – biochemical, 635/667 nm fluorescence, primary screen (AID 1096); settings: small-molecule microarray, 635 nm fluorescence, higher = more signal
[20] = probe aEGFR binding to arrayed compounds – biochemical, biotinylated probe, 635/667 nm fluorescence, primary screen (AID 1097); settings: small-molecule microarray, higher = more signal;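 also: probe is a biotinylated anti-EGFR antibody binding compounds printed on slides; score combines fluorescence near 667 nm and signal to noise of each spot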

Chain of Pro-neuregulin-1, membrane-bound isoform (Homo sapiens) (Q02297 whole entry, looked up, the tested form may be a part, canonical isoform): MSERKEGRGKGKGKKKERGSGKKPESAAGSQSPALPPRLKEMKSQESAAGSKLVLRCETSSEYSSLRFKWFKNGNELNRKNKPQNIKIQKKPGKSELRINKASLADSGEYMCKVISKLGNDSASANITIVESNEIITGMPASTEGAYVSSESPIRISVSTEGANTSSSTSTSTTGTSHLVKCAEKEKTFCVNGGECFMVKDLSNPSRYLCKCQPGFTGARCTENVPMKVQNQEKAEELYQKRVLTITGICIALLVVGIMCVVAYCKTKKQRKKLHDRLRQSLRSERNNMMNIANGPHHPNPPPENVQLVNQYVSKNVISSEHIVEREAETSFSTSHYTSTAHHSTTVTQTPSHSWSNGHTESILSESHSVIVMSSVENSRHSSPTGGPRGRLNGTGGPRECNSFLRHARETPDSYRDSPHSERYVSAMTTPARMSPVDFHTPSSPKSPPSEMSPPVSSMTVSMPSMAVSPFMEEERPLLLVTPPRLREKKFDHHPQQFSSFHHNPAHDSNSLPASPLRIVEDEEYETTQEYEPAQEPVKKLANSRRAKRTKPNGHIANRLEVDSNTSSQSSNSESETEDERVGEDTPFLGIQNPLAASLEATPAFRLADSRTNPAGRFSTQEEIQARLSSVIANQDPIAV
Chain of Torsin-1A-interacting protein 2 (Homo sapiens) (Q8NFQ8 whole entry, looked up): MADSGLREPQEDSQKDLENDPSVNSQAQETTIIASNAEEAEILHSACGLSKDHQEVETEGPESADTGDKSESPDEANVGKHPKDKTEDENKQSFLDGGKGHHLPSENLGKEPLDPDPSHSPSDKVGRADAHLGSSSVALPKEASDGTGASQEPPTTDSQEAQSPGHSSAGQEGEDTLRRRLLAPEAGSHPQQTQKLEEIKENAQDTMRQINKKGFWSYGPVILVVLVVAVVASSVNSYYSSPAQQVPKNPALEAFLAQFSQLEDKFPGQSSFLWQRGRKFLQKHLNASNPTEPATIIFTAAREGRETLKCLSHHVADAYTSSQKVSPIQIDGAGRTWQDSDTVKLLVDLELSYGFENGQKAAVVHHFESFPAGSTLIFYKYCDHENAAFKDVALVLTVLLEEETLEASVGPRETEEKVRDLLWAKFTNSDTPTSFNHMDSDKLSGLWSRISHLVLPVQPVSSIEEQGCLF
Chain of Neurogenic locus notch homolog protein 2 (Homo sapiens) (Q04721 whole entry, looked up, canonical isoform): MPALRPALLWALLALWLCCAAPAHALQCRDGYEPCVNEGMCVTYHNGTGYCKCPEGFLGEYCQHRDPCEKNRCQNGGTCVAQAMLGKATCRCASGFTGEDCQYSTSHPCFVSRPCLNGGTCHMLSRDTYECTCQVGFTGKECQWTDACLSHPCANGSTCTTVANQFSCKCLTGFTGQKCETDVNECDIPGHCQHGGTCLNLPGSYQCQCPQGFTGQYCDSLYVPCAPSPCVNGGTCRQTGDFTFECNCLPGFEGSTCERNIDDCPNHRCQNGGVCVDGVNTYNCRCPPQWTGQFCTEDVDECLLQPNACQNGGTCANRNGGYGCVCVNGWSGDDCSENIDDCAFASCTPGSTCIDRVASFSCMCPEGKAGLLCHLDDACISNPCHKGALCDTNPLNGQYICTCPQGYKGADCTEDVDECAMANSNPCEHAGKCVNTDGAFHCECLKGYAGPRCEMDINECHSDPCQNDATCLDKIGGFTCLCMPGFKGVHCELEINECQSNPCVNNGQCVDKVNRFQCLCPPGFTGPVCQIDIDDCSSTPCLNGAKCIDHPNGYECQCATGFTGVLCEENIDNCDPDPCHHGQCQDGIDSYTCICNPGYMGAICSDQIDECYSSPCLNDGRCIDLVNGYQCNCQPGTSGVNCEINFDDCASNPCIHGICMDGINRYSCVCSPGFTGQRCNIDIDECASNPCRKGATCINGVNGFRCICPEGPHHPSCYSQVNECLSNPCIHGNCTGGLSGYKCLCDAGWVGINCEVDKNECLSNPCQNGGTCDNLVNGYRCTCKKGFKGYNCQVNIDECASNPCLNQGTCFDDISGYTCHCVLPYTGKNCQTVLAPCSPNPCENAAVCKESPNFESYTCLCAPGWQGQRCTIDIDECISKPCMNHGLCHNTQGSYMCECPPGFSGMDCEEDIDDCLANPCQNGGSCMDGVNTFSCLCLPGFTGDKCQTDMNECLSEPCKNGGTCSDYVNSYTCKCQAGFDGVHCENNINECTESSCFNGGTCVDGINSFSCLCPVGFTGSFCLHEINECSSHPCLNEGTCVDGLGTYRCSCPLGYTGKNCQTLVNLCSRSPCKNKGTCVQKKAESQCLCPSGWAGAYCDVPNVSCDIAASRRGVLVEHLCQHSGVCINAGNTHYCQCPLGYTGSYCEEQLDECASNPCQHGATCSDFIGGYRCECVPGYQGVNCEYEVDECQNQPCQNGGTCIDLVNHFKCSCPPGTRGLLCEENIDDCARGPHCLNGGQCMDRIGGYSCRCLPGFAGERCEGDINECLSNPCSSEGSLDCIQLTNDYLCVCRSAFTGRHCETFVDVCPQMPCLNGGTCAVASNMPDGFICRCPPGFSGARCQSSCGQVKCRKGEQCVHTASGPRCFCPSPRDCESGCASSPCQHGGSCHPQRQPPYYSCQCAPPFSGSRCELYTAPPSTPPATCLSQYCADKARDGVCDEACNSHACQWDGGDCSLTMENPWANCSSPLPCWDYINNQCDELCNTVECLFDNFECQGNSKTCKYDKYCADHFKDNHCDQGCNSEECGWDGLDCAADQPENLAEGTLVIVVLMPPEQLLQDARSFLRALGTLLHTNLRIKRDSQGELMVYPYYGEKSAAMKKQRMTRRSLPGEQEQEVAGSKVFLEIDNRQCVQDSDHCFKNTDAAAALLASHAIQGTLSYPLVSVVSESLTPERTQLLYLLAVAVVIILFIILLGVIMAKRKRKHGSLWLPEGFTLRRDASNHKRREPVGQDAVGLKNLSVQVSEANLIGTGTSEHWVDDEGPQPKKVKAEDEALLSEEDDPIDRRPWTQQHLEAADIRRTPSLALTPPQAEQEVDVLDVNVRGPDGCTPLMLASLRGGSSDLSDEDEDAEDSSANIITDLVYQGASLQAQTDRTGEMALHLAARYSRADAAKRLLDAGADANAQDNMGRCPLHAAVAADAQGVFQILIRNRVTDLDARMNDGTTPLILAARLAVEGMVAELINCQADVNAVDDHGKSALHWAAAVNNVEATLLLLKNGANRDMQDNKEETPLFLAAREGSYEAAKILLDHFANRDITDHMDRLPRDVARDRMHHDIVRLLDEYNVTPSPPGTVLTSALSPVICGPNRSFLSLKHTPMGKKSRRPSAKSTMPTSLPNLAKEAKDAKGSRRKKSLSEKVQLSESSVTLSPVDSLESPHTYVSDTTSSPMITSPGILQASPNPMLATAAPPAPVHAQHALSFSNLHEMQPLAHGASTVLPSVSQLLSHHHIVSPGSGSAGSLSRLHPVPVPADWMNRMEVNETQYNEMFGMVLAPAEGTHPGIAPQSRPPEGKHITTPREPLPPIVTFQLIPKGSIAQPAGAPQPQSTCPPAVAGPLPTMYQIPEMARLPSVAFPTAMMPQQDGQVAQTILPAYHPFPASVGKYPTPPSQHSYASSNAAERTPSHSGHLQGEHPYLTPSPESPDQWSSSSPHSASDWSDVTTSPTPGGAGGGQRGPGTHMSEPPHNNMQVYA

COC(=O)[C@H](Cc1ccccc1)NC(=O)[C@@H](C)CO
composite z-score [1]: 0.503
composite z-score [2]: 0.482
composite z-score [3]: -0.0105
composite z-score [4]: 0.417
composite z-score [5]: 0.458
composite z-score [6]: -0.35
composite z-score [7]: 0.867
z-score [8]: 0.313 (inactive)
composite z-score [9]: 0.53
composite z-score [10]: -0.0672
composite z-score [11]: 1.41
z-score [12]: -0.152 (inactive)
z-score [13]: -0.187 (inactive)
z-score [14]: 0.22 (inactive)
composite z-score [15]: 0.738
z-score [16]: -0.503 (inactive)
composite z-score [17]: 0.0498
composite z-score [18]: 0.441
composite z-score [19]: 0.588
composite z-score [20]: 0.169

COC(=O)[C@H](C)NC(=O)CCC1CC(OC(=O)NCc2cccc3ccccc23)CC2(CCCC(COC(=O)NCCOc3ccccc3)O2)O1 (stereo not given in full)
composite z-score [1]: -0.359
composite z-score [2]: 0.222
composite z-score [3]: -0.0707
composite z-score [4]: 0.15
composite z-score [5]: 0.708
composite z-score [6]: 1.27
composite z-score [7]: 1.01
z-score [8]: 0.191 (inactive)
composite z-score [9]: 0.173
composite z-score [10]: -0.169
composite z-score [11]: 1.53
z-score [12]: -0.534 (inactive)
z-score [13]: -0.231 (inactive)
z-score [14]: -0.576 (inactive)
composite z-score [15]: 2.21
z-score [16]: 0.544 (inactive)
composite z-score [17]: -0.208
composite z-score [18]: 0.11
composite z-score [19]: 0.377
composite z-score [20]: -0.145

COC(=O)[C@@H]1CC[C@H](C)[C@@H](c2ccc(Br)cc2)N1
composite z-score [1]: 1.1
composite z-score [2]: -0.288
composite z-score [3]: 0.0499
composite z-score [4]: 0.169
composite z-score [5]: -0.208
composite z-score [6]: 0.153
composite z-score [7]: -0.201
z-score [8]: -0.382 (inactive)
composite z-score [9]: -0.155
composite z-score [10]: 0.842
composite z-score [11]: -2.1
z-score [12]: 0.826 (inactive)
z-score [13]: 0.771 (inactive)
z-score [14]: 1.08 (inactive)
composite z-score [15]: 1.24
z-score [16]: 0.532 (inactive)
composite z-score [17]: 0.195
composite z-score [18]: -0.265
composite z-score [19]: -1.19
composite z-score [20]: -0.044

CC(C)CON=C1C[C@@H](O)[C@@H](O)[C@@H]2[C@@H]3C(=O)N(c4ccc(F)cc4F)C(=O)[C@@H]3CC[C@@H]12
composite z-score [1]: -0.527
composite z-score [2]: 0.118
composite z-score [3]: -0.0502
composite z-score [4]: 0.345
composite z-score [5]: 0.429
composite z-score [6]: 0.984
composite z-score [7]: 0.557
z-score [8]: 0.581 (inactive)
composite z-score [9]: 0.283
composite z-score [10]: -0.0994
composite z-score [11]: 0.601
z-score [12]: 0.0347 (inactive)
z-score [13]: -0.786 (inactive)
z-score [14]: -0.733 (inactive)
composite z-score [15]: 0.956
z-score [16]: 1.24 (inactive)
composite z-score [17]: -0.212
composite z-score [18]: 0.344
composite z-score [19]: 0.898
composite z-score [20]: -0.026

COc1ccc(O[C@H]2C=C[C@@H](c3ccccc3)O[C@@H]2COC(=O)NCc2cccc3ccccc23)cc1
composite z-score [1]: -0.0348
composite z-score [2]: -0.0761
composite z-score [3]: -0.107
composite z-score [4]: 0.0599
composite z-score [5]: -0.096
composite z-score [6]: -0.027
composite z-score [7]: 0.0452
z-score [8]: -0.97 (inactive)
composite z-score [9]: -0.116
composite z-score [10]: -0.294
composite z-score [11]: 0.133
z-score [12]: 0.68 (inactive)
z-score [13]: 0.393 (inactive)
z-score [14]: 1.28 (inactive)
composite z-score [15]: 0.33
z-score [16]: -0.477 (inactive)
composite z-score [17]: -0.106
composite z-score [18]: 0.0672
composite z-score [19]: -0.574
composite z-score [20]: -0.122

CC(C)=NOC[C@@H](O)[C@H]1O[C@@H]2OC(C)(C)O[C@@H]2[C@H]1O
composite z-score [1]: -0.732
composite z-score [2]: 0.97
composite z-score [3]: 0.197
composite z-score [4]: 0.502
composite z-score [5]: 1.09
composite z-score [6]: 0.233
composite z-score [7]: 0.457
z-score [8]: -0.476 (inactive)
composite z-score [9]: 0.548
composite z-score [10]: -0.191
composite z-score [11]: 0.956
z-score [12]: 0.51 (inactive)
z-score [13]: 0.0819 (inactive)
z-score [14]: 0.243 (inactive)
composite z-score [15]: 0.178
z-score [16]: 0.132 (inactive)
composite z-score [17]: 0.19
composite z-score [18]: 0.625
composite z-score [19]: 0.498
composite z-score [20]: 0.0727

C=CC[C@@H]1C=C[C@H](ON=CC[C@@H]2C=C[C@H](OC(C)=O)[C@@H](COC(C)=O)O2)[C@@H](CO)O1
composite z-score [1]: -0.256
composite z-score [2]: 0.52
composite z-score [3]: -0.0864
composite z-score [4]: 0.75
composite z-score [5]: 1.12
composite z-score [6]: 1.06
composite z-score [7]: 1.11
z-score [8]: 0.411 (inactive)
composite z-score [9]: 1.06
composite z-score [10]: -0.314
composite z-score [11]: 1.26
z-score [12]: 0.953 (inactive)
z-score [13]: 0.489 (inactive)
z-score [14]: 0.476 (inactive)
composite z-score [15]: 1.3
z-score [16]: 0.558 (inactive)
composite z-score [17]: 0.235
composite z-score [18]: 0.984
composite z-score [19]: 1.05
composite z-score [20]: 0.169

COC(=O)[C@@H]1CC[C@H](C)[C@@H](c2ccc(Br)cc2)N1C(=O)C(F)(F)F
composite z-score [1]: -0.23
composite z-score [2]: -0.214
composite z-score [3]: -0.108
composite z-score [4]: -0.148
composite z-score [5]: -0.232
composite z-score [6]: -0.493
composite z-score [7]: -0.677
z-score [8]: -0.589 (inactive)
composite z-score [9]: -0.249
composite z-score [10]: -0.412
composite z-score [11]: -1.18
z-score [12]: 0.61 (inactive)
z-score [13]: 0.186 (inactive)
z-score [14]: 2.16 (inactive)
composite z-score [15]: 1.25
z-score [16]: 0.11 (inactive)
composite z-score [17]: -0.22
composite z-score [18]: -0.281
composite z-score [19]: -0.446
composite z-score [20]: -0.226

CC(C)CON=C1C[C@@H](O)[C@@H](O)[C@@H]2[C@@H]3C(=O)N([C@@H](C)c4ccccc4)C(=O)[C@@H]3CC[C@@H]12
composite z-score [1]: 0.083
composite z-score [2]: 0.114
composite z-score [3]: -0.145
composite z-score [4]: 0.107
composite z-score [5]: 0.309
composite z-score [6]: -0.104
composite z-score [7]: -0.546
z-score [8]: 0.431 (inactive)
composite z-score [9]: 0.624
composite z-score [10]: 0.0373
composite z-score [11]: -0.413
z-score [12]: 0.281 (inactive)
z-score [13]: 0.603 (inactive)
z-score [14]: -0.188 (inactive)
composite z-score [15]: 0.246
z-score [16]: 0.3 (inactive)
composite z-score [17]: 0.224
composite z-score [18]: 0.347
composite z-score [19]: 0.114
composite z-score [20]: -0.0286

CN1CCc2nc(-c3ccccc3)c(-c3ccccc3)cc2C1
composite z-score [1]: -0.16
composite z-score [2]: 0.0357
composite z-score [3]: -0.128
composite z-score [4]: 0.239
composite z-score [5]: 0.521
composite z-score [6]: -0.013
composite z-score [7]: -0.326
z-score [8]: -0.0006 (inactive)
composite z-score [9]: -0.117
composite z-score [10]: -0.148
composite z-score [11]: -0.288
z-score [12]: 0.0301 (inactive)
z-score [13]: 0.173 (inactive)
z-score [14]: -1.35 (inactive)
composite z-score [15]: -0.0501
z-score [16]: 0.697 (inactive)
composite z-score [17]: 0.361
composite z-score [18]: 0.405
composite z-score [19]: 0.157
composite z-score [20]: -0.0382
